What all share (details): mRNA level, 48 h; actives raise or lower the signal
Read-out in experiment [1]: CFLAR gene, CFLAR (gene 8837)
The experiment is described as follows: LTEA_HepaRG_CFLAR: Life Technologies and Expression Analysis (LTEA) Assay for CFLAR gene using HepaRG (AID 2283455). The method, boiled down:
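qRT-PCR read-out (Fluidigm/TaqMan) of CFLAR mRNA, normalized to three housekeeping genes, in differentiated human HepaRG cells after 48 h chemical exposure; 8-point half-log series from 100 uM in 0.5% DMSO; bidirectional curve fitting versus DMSO.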

Read-out in experiment [2]: Forkhead box O1 (FOXO1), FOXO1 (gene 2308)
The experiment is described as follows: LTEA_HepaRG_FOXO1: Life Technologies and Expression Analysis (LTEA) Assay for Forkhead box O1 (FOXO1) using HepaRG (AID 2283456). Summed up: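 HepaRG, 48 h exposure, 8-pt half-log series from 100 uM in 0.5% DMSO, duplicates; Fluidigm qRT-PCR mRNA, housekeeping-normalised; bidirectional fit vs DMSO baseline.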

Read-out in experiment [3]: Forkhead box O3 (FOXO3), FOXO3 (gene 2309)
Nature of the experiment: LTEA_HepaRG_FOXO3: Life Technologies and Expression Analysis (LTEA) Assay for Forkhead box O3 (FOXO3) using HepaRG (AID 2283459). Summed up:
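qRT-PCR readout of FOXO3 transcript, normalized to three housekeeping genes (ACTB, GAPDH, POLR2A); gain or loss fitted against 0.5% DMSO vehicle. HepaRG cells, 48 h chemical exposure, 8-point half-log series, top 100 uM.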

Read-out in experiment [4]: ABC Transporter (ABCB1), ABCB1 (gene 5243)
Nature of the experiment: LTEA_HepaRG_ABCB1: Life Technologies and Expression Analysis (LTEA) Assay for ABC Transporter (ABCB1) using HepaRG (AID 2283460). The method, boiled down:
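HepaRG, 48 h exposure, 8-pt half-log series from 100 uM, 0.5% DMSO vehicle, duplicates. Readout: ABCB1 transcript by Fluidigm TaqMan qRT-PCR, housekeeping-normalized; bidirectional curve fit vs DMSO baseline.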

Read-out in experiment [5]: growth arrest and DNA damage 45 (GADD45B), GADD45B (gene 4616)
The experiment is described as follows: LTEA_HepaRG_GADD45B: Life Technologies and Expression Analysis (LTEA) Assay for growth arrest and DNA damage 45 (GADD45B) using HepaRG (AID 2283461). The method, boiled down: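 Differentiated HepaRG cells, plated 48 h then switched to serum-free induction medium, were exposed 48 h in duplicate to eight half-log concentrations from 100 uM in 0.5% DMSO; mRNA quantified by qRT-PCR, normalized to ACTB/GAPDH/POLR2A, bidirectional fit versus DMSO.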

Read-out in experiment [6]: ABC Transporter (ABCC3), ABCC3 (gene 8714)
Nature of the experiment: LTEA_HepaRG_ABCC3: Life Technologies and Expression Analysis (LTEA) Assay for ABC Transporter (ABCC3) using HepaRG (AID 2283462). The method, boiled down: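 HepaRG cells in serum-free induction medium were exposed for 48 h in duplicate to 8-point half-log concentrations topping at 100 uM in 0.5% DMSO. ABCC3 mRNA was measured by qRT-PCR normalized to ACTB, GAPDH and POLR2A, with bidirectional fitting versus DMSO.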

Read-out in experiment [7]: ABC Transporter (ABCB11), ABCB11 (gene 8647)
The experiment is described as follows: LTEA_HepaRG_ABCB11: Life Technologies and Expression Analysis (LTEA) Assay for ABC Transporter (ABCB11) using HepaRG (AID 2283463). Summed up:
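HepaRG, 48 h exposure, 8-pt half-log CRC top 100 uM, 0.5% DMSO vehicle, duplicates. Readout: TaqMan qRT-PCR of ABCB11 mRNA, housekeeping-normalized (ACTB/GAPDH/POLR2A). Bidirectional fit vs DMSO baseline.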

Read-out in experiment [8]: ABC Transporter (ABCC2), ABCC2 (gene 1244)
The experiment is described as follows: LTEA_HepaRG_ABCC2: Life Technologies and Expression Analysis (LTEA) Assay for ABC Transporter (ABCC2) using HepaRG (AID 2283464). The method, boiled down:
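HepaRG cells were plated 48 h, switched to serum-free induction medium, then exposed in duplicate for 48 h to 8 concentrations (top 100 uM, half-log steps, 0.5% DMSO). ABCC2 mRNA was measured by qRT-PCR normalized to ACTB/GAPDH/POLR2A; bidirectional fitting versus DMSO.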

Active and inactive are the calls of the source. How the source made its calls: active means hit-call score of the fitted dose curve at least 0.9, where 1 is the maximum; inactive means score below 0.9.

Experimental findings from PubChem BioAssay (EPA / NIEHS) are described below.

Turning to `COc1ccc([N+](=O)[O-])cc1N`, the result in experiment [1], in experiment [2], in experiment [3], in experiment [4], in experiment [5] and in experiment [6] was inactive. The outcome in experiment [7] and in experiment [8] was inactive.
Regarding `CCCCOCCO`, the molecule was classed as inactive in experiment [1], in experiment [2], in experiment [4], in experiment [5], in experiment [6] and in experiment [7]. Also, the result in experiment [8] was inactive.
For orientation: AC50 means the concentration giving half of the maximal activity seen. On to `CC(=O)NC1(c2cccc(F)c2)CCN(CC[C@@]2(c3ccc(Cl)c(Cl)c3)CN(c3ccccc3)C(=O)CO2)CC1`, for which the AC50 in experiment [1] was 56.1 µM (active); in experiment [4], 68.7 µM (active); in experiment [7], 20.8 µM (active); in experiment [8], 71.9 µM (active). The molecule was classed as inactive in experiment [2], in experiment [5] and in experiment [6].
For `Oc1cc2ccccc2c2ccccc12`, the molecule was called inactive in experiment [1], in experiment [2], in experiment [4], in experiment [5], in experiment [6] and in experiment [8]. Further, the AC50 in experiment [7] was 38.9 µM (active).
As to `Cc1cc(C)c(O)c(C)c1`, the molecule was classed as inactive in experiment [1], in experiment [2], in experiment [4], in experiment [5], in experiment [6] and in experiment [7]. Besides, in experiment [8], the AC50 was 26.8 µM (active).
With `Oc1cccc(O)c1`, the call in experiment [1], in experiment [2], in experiment [3], in experiment [4], in experiment [5] and in experiment [6] was inactive. The molecule was called inactive in experiment [7] and in experiment [8].
As for `CC(C)(C)CC(C)(C)c1ccc(O)c(-n2nc3ccccc3n2)c1`, the molecule was classed as inactive in experiment [1], in experiment [2], in experiment [5], in experiment [6] and in experiment [7]. Also, the AC50 in experiment [4] and in experiment [8] was 50 µM (active) throughout.
For the molecule `COCC(C)OCC(C)O` (stereo not drawn), the result in experiment [1], in experiment [2], in experiment [4], in experiment [5], in experiment [6] and in experiment [7] was inactive. For the same molecule, in experiment [8], the outcome was inactive.
Take `CCCCCCCC(=O)O`: the result in experiment [1], in experiment [2], in experiment [5], in experiment [6], in experiment [7] and in experiment [8] was inactive. Further, the AC50 in experiment [4] was 12.4 µM (active).
For `OCCC(F)(F)C(F)(F)C(F)(F)C(F)(F)C(F)(F)C(F)(F)F`, the outcome in experiment [1], in experiment [2], in experiment [3], in experiment [4], in experiment [5] and in experiment [6] was inactive. Moreover, the result in experiment [7] and in experiment [8] was inactive.
Consider `ClC1=C(Cl)C(Cl)(Cl)C(Cl)=C1Cl`, for which the molecule was called inactive in experiment [1], in experiment [2], in experiment [3], in experiment [4], in experiment [5] and in experiment [6]. Also, the outcome in experiment [7] and in experiment [8] was inactive.
In the case of `CCc1nn(C2CCCCC2)c2cc(C3(C#N)CCC(C(=O)O)CC3)ccc12` (stereo not drawn), the AC50 in experiment [1] is 8.95 µM (active); in experiment [2] it was 86 µM (active); in experiment [4], 12.4 µM (active); in experiment [7], 82.8 µM (active). The result in experiment [5], in experiment [6] and in experiment [8] was inactive.
On to `COC(=O)CCCCC(=O)OC`, for which the molecule was classed as inactive in experiment [1], in experiment [2], in experiment [4], in experiment [5], in experiment [6] and in experiment [7]. In addition, the molecule was called inactive in experiment [8].
`CCCCCCCCCCCCc1ccccc1S(=O)(=O)O`: the outcome in experiment [1], in experiment [4], in experiment [5] and in experiment [6] was inactive. Moreover, the AC50 in experiment [2] is 88.4 µM (active); in experiment [7], 85.7 µM (active); in experiment [8], 12.3 µM (active).
For `CC[C@H](c1ccc(O)cc1)[C@@H](CC)c1ccc(O)cc1`, the AC50 in experiment [1] was 75.7 µM (active); in experiment [2], 78.5 µM (active); in experiment [4], 77.5 µM (active); in experiment [5], 66.9 µM (active); in experiment [8], 94.4 µM (active). The molecule was called inactive in experiment [6] and in experiment [7].
With `OC1CCCCC1`, the result in experiment [1], in experiment [2], in experiment [4], in experiment [5], in experiment [6] and in experiment [7] was inactive. Besides, in experiment [8], the result was inactive.
As to `CCCCCCCCOC(=O)CCCCCCCCC(=O)OCCCCCCCC`, the result in experiment [1], in experiment [2], in experiment [4], in experiment [5], in experiment [6] and in experiment [7] was inactive. The molecule was classed as inactive in experiment [8].
